# About 2,000 (36%) of roughly 5,500 compounds were called active. About 18% were inconclusive and are not listed. The list shows a part of the results. Unmarked numbers belong to inactive results. No stated cut-off is given here; in the data, active means normalized growth mostly below about 0.91 (no sharp cut-off); inconclusive means no clear call, values can overlap the other calls; inactive means mostly above about 0.92.
# Assay: chemical genetic growth profiling, strain panel (AID 1159580);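 further: tested at 20 µM; growth read once vehicle control cultures reached saturation at 30 °C; 1 = growth at the plate median or of vehicle wells; lower values mean less growth of the strain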
# Conditions: growth OD
# [1] = S. cerevisiae deletion strains, locus YBR021W, strain FUR4, hits give low values
# [2] = S. cerevisiae deletion strains, locus YBR229C, strain ROT2, hits give low values
# [3] = S. cerevisiae deletion strains, locus YCL029C, strain bik1, hits give low values
# [4] = S. cerevisiae deletion strains, locus YDL035C, strain GPR1, hits give low values
# [5] = S. cerevisiae deletion strains, locus YDL074C, strain BRE1, hits give low values
# [6] = S. cerevisiae deletion strains, locus YDL101C, strain DUN1, hits give low values
# [7] = S. cerevisiae deletion strains, locus YDL134C, strain PPH21, hits give low values
# [8] = S. cerevisiae deletion strains, locus YDL185W, strain tfp1, hits give low values
# [9] = S. cerevisiae deletion strains, locus YDL192W, strain arf1, hits give low values
# [10] = S. cerevisiae deletion strains, locus YDR101C, strain arx1, hits give low values
# [11] = S. cerevisiae deletion strains, locus YDR162C, strain NBP2, hits give low values
# [12] = S. cerevisiae deletion strains, locus YDR318W, strain mcm21, hits give low values
# [13] = S. cerevisiae deletion strains, locus YDR388W, hits give low values
# [14] = S. cerevisiae deletion strains, locus YDR502C, strain sam2, hits give low values
# [15] = S. cerevisiae deletion strains, locus YEL061C, strain CIN8, hits give low values
# [16] = S. cerevisiae deletion strains, locus YER110C, hits give low values
# [17] = S. cerevisiae deletion strains, locus YER155C, strain BEM2, hits give low values
# [18] = S. cerevisiae deletion strains, locus YER167W, strain BCK2, hits give low values
# [19] = S. cerevisiae deletion strains, locus YGL078C, strain dbp3, hits give low values
# [20] = S. cerevisiae deletion strains, locus YGL086W, strain mad1, hits give low values
# [21] = S. cerevisiae deletion strains, locus YGL248W, strain PDE1, hits give low values
# [22] = S. cerevisiae deletion strains, locus YGR135W, strain pre9, hits give low values
# [23] = S. cerevisiae deletion strains, locus YGR252W, strain gcn5, hits give low values
# [24] = S. cerevisiae deletion strains, locus YHR079C, strain IRE1 (second series), hits give low values
# [25] = S. cerevisiae deletion strains, locus YHR094C, strain hxt1, hits give low values
# [26] = S. cerevisiae deletion strains, locus YHR129C, strain ARP1, hits give low values
# [27] = S. cerevisiae deletion strains, locus YHR200W, strain rpn10, hits give low values
# [28] = S. cerevisiae deletion strains, locus YIL066C, strain RNR3, hits give low values
# [29] = S. cerevisiae deletion strains, locus YIL073C, strain SPO22, hits give low values
# [30] = S. cerevisiae deletion strains, locus YIL125W, strain kgd1, hits give low values
# [31] = S. cerevisiae deletion strains, locus YIR030C, strain dcg1, hits give low values
# [32] = S. cerevisiae deletion strains, locus YJL095W, strain BCK1, hits give low values
# [33] = S. cerevisiae deletion strains, locus YJL134W, strain LCB3, hits give low values
# [34] = S. cerevisiae deletion strains, locus YJL168C, strain set2, hits give low values
# [35] = S. cerevisiae deletion strains, locus YJL187C, strain SWE1 (second series), hits give low values
# [36] = S. cerevisiae deletion strains, locus YJR075W, strain HOC1, hits give low values
# [37] = S. cerevisiae deletion strains, locus YKL068W, hits give low values
# [38] = S. cerevisiae deletion strains, locus YKL085W, strain MDH1 (second series), hits give low values
# [39] = S. cerevisiae deletion strains, locus YKL085W, strain MDH1, hits give low values
# [40] = S. cerevisiae deletion strains, locus YKR001C, strain vps1, hits give low values
# [41] = S. cerevisiae deletion strains, locus YLR039C, strain RIC1, hits give low values
# [42] = S. cerevisiae deletion strains, locus YLR058C, strain SHM2, hits give low values
# [43] = S. cerevisiae deletion strains, locus YLR102C, strain apc9, hits give low values
# [44] = S. cerevisiae deletion strains, locus YLR268W, strain sec22, hits give low values
# [45] = S. cerevisiae deletion strains, locus YLR330W, strain CHS5, hits give low values
# [46] = S. cerevisiae deletion strains, locus YLR371W, strain rom2, hits give low values
# [47] = S. cerevisiae deletion strains, locus YLR418C, strain cdc73, hits give low values
# [48] = S. cerevisiae deletion strains, locus YML016C, strain PPZ1, hits give low values
# [49] = S. cerevisiae deletion strains, locus YML032C, strain rad52, hits give low values
# [50] = S. cerevisiae deletion strains, locus YML124C, strain tub3, hits give low values
# [51] = S. cerevisiae deletion strains, locus YMR078C, strain ctf18, hits give low values
# [52] = S. cerevisiae deletion strains, locus YMR223W, strain ubp8, hits give low values
# [53] = S. cerevisiae deletion strains, locus YMR263W, strain SAP30, hits give low values
# [54] = S. cerevisiae deletion strains, locus YMR307W, strain GAS1, hits give low values
# [55] = S. cerevisiae deletion strains, locus YNL067W, strain RPL9B, hits give low values
# [56] = S. cerevisiae deletion strains, locus YNL233W, strain BNI4, hits give low values
# [57] = S. cerevisiae deletion strains, locus YNL250W, strain rad50, hits give low values
# [58] = S. cerevisiae deletion strains, locus YNL271C, strain bni1, hits give low values
# [59] = S. cerevisiae deletion strains, locus YNL298W, strain CLA4, hits give low values
# [60] = S. cerevisiae deletion strains, locus YNL307C, strain MCK1, hits give low values
# [61] = S. cerevisiae deletion strains, locus YNR052C, strain pop2, hits give low values
# [62] = S. cerevisiae deletion strains, locus YOL006C, strain TOP1, hits give low values
# [63] = S. cerevisiae deletion strains, locus YOL012C, strain htz1
# [64] = S. cerevisiae deletion strains, locus YOL147C, strain pex11, hits give low values
# [65] = S. cerevisiae deletion strains, locus YOR061W, strain CKA2, hits give low values
# [66] = S. cerevisiae deletion strains, locus YOR069W, strain VPS5, hits give low values
# [67] = S. cerevisiae deletion strains, locus YOR136W, strain idh2, hits give low values
# [68] = S. cerevisiae deletion strains, locus YOR144C, strain elg1, hits give low values
# [69] = S. cerevisiae deletion strains, locus YOR184W, strain ser1, hits give low values
# [70] = S. cerevisiae deletion strains, locus YOR316C, strain cot1, hits give low values
# [71] = S. cerevisiae deletion strains, locus YPR119W, strain clb2, hits give low values
# [72] = S. cerevisiae deletion strains, locus YPR141C, strain kar3, hits give low values
# [73] = S. cerevisiae deletion strains, locus YPR163C, strain tif3, hits give low values
# [74] = S. cerevisiae deletion strains, locus YPR167C, strain met16, hits give low values
# [75] = S. cerevisiae deletion strains, strain wtn01, hits give low values
# [76] = S. cerevisiae strains, strain wild type, hits give low values
smiles,measurement,setting,value
COc1cc2c(cc1OC)C1C(=O)c3c(O)cc4c(c3OC1CO2)C=CC(C)(C)O4 (configuration not stated),normalized growth,[1],1.01
same,normalized growth,[2],1
same,normalized growth,[3],1.01
same,normalized growth,[4],0.965
same,normalized growth,[5],0.962
same,normalized growth,[6],1.01
same,normalized growth,[7],0.985
same,normalized growth,[8],1.01
same,normalized growth,[9],0.98
same,normalized growth,[10],1.02
same,normalized growth,[11],1
same,normalized growth,[12],0.995
same,normalized growth,[13],1
same,normalized growth,[14],1.03
same,normalized growth,[15],0.989
same,normalized growth,[16],1.02
same,normalized growth,[17],1.02
same,normalized growth,[18],1
same,normalized growth,[19],1.03
same,normalized growth,[20],1.02
same,normalized growth,[21],1.01
same,normalized growth,[22],1.06
same,normalized growth,[23],1.03
same,normalized growth,[24],1.01
same,normalized growth,[25],1.02
same,normalized growth,[26],0.991
same,normalized growth,[27],1.01
same,normalized growth,[28],0.981
same,normalized growth,[29],1.08
same,normalized growth,[30],1.02
same,normalized growth,[31],1.03
same,normalized growth,[32],1.01
same,normalized growth,[33],0.998
same,normalized growth,[34],1
same,normalized growth,[35],0.997
same,normalized growth,[36],0.999
same,normalized growth,[37],1.01
same,normalized growth,[38],1.01
same,normalized growth,[39],1.01
same,normalized growth,[40],0.718 (active)
same,normalized growth,[41],0.871
same,normalized growth,[42],0.977
same,normalized growth,[43],1.02
same,normalized growth,[44],1.01
same,normalized growth,[45],0.987
same,normalized growth,[46],1.02
same,normalized growth,[47],0.988
same,normalized growth,[48],1.01
same,normalized growth,[49],1.02
same,normalized growth,[50],1.03
same,normalized growth,[51],1.03
same,normalized growth,[52],1.01
same,normalized growth,[53],1.01
same,normalized growth,[54],0.949
same,normalized growth,[55],1.01
same,normalized growth,[56],1.01
same,normalized growth,[57],1.05
same,normalized growth,[58],1.03
same,normalized growth,[59],1.01
same,normalized growth,[60],1.02
same,normalized growth,[61],1.03
same,normalized growth,[62],0.933
same,normalized growth,[63],1.33
same,normalized growth,[64],0.999
same,normalized growth,[65],0.987
same,normalized growth,[66],1.01
same,normalized growth,[67],1
same,normalized growth,[68],1.01
same,normalized growth,[69],1.01
same,normalized growth,[70],1.01
same,normalized growth,[71],1.03
same,normalized growth,[72],1.03
same,normalized growth,[73],1
same,normalized growth,[74],1.03
same,normalized growth,[75],1.01
same,normalized growth,[76],0.932
COc1cc2c(cc1OC)C1C(=O)c3c(OC)cc4c(c3OC1CO2)CCC(C)(C)O4 (configuration not stated),normalized growth,"S. cerevisiae deletion strains, locus YAL013W, strain DEP1, hits give low values",1.01
same,normalized growth,[1],1.02
same,normalized growth,[2],1.02
same,normalized growth,[3],0.987
same,normalized growth,[4],1
same,normalized growth,[5],1.03
same,normalized growth,[6],1.03
same,normalized growth,[7],1.02
same,normalized growth,[8],0.988
same,normalized growth,[9],0.983
same,normalized growth,[10],0.984
same,normalized growth,"S. cerevisiae deletion strains, locus YDR150W, strain NUM1, hits give low values",1.02
same,normalized growth,[11],1.06
same,normalized growth,[12],0.988
same,normalized growth,[13],0.99
same,normalized growth,[14],0.997
same,normalized growth,[15],1.01
same,normalized growth,[16],0.985
same,normalized growth,[17],1.02
same,normalized growth,[18],1.01
same,normalized growth,[19],0.981
same,normalized growth,[20],0.975
same,normalized growth,[21],1.02
same,normalized growth,"S. cerevisiae deletion strains, locus YGR078C, strain PAC10, hits give low values",1.03
same,normalized growth,[22],1.01
same,normalized growth,"S. cerevisiae deletion strains, locus YGR229C, strain SMI1, hits give low values",1.01
same,normalized growth,[23],0.948
same,normalized growth,"S. cerevisiae deletion strains, locus YHR030C, strain SLT2, hits give low values",1.01
same,normalized growth,[24],0.988
same,normalized growth,[25],0.987
same,normalized growth,[26],1.01
same,normalized growth,[27],0.993
same,normalized growth,[28],1.02
same,normalized growth,[29],0.948
same,normalized growth,[30],0.983
same,normalized growth,[31],0.985
same,normalized growth,[32],1.01
same,normalized growth,[33],1.01
same,normalized growth,[34],0.979
same,normalized growth,[35],1.02
same,normalized growth,"S. cerevisiae deletion strains, locus YJR043C, strain POL32, hits give low values",1
same,normalized growth,[36],1.01
same,normalized growth,"S. cerevisiae deletion strains, locus YKL009W, strain mrt4, hits give low values",0.999
same,normalized growth,[37],0.983
same,normalized growth,[38],0.978
same,normalized growth,[39],0.978
same,normalized growth,"S. cerevisiae deletion strains, locus YKL190W, strain CNB1, hits give low values",1.02
same,normalized growth,[40],0.961
same,normalized growth,[41],0.964
same,normalized growth,[42],1.02
same,normalized growth,[43],0.992
same,normalized growth,"S. cerevisiae deletion strains, locus YLR262C, strain YPT6, hits give low values",0.994
same,normalized growth,[44],0.972
same,normalized growth,[45],1.01
same,normalized growth,"S. cerevisiae deletion strains, locus YLR342W, strain FKS1 (second series), hits give low values",0.981
same,normalized growth,[46],0.988
same,normalized growth,[47],1
same,normalized growth,[48],1.02
same,normalized growth,[49],0.966
same,normalized growth,[50],0.99
same,normalized growth,[51],0.979
same,normalized growth,[52],0.973
same,normalized growth,[53],1.03
same,normalized growth,[54],0.99
same,normalized growth,[55],1.03
same,normalized growth,"S. cerevisiae deletion strains, locus YNL128W, strain TEP1, hits give low values",1.02
same,normalized growth,"S. cerevisiae deletion strains, locus YNL153C, strain GIM3, hits give low values",1.03
same,normalized growth,[56],1.04
same,normalized growth,[57],0.968
same,normalized growth,[58],0.981
same,normalized growth,[59],1
same,normalized growth,[60],0.969
same,normalized growth,"S. cerevisiae deletion strains, locus YNL322C, strain KRE1, hits give low values",1.02
same,normalized growth,[61],0.976
same,normalized growth,[62],1.04
same,normalized growth,[63],0.96
same,normalized growth,[64],0.988
same,normalized growth,[65],1.02
same,normalized growth,[66],1.01
same,normalized growth,[67],0.981
same,normalized growth,[68],0.994
same,normalized growth,[69],0.95
same,normalized growth,[70],0.98
same,normalized growth,"S. cerevisiae deletion strains, locus YPL055C, strain LGE1, hits give low values",1.05
same,normalized growth,"S. cerevisiae deletion strains, locus YPL241C, strain CIN2, hits give low values",1.01
same,normalized growth,[71],0.983
same,normalized growth,[72],0.966
same,normalized growth,[73],0.976
same,normalized growth,[74],0.983
same,normalized growth,[75],0.997
same,normalized growth,[76],1
